Sampled rows, rich in hits. Any-hit rate of the full collection: about 2.9%.
PI5P4Ka inh: qHTS for Inhibitors of phosphatidylinositol 5-phosphate 4-kinase (PI5P4K); PI5P4Kalpha enzyme, ADP-Glo luminescence, 60 min; stronger effect = lower value; max response, %; actives 1.2% (n = 330,000); AID 652105, 2013; active = max response of -50% or lower; inconclusive = between -30% and -50%; inactive = -30% or higher; also: value at the top dose of about 77 µM; % is scaled to controls: 0 for no effect and ±100 for the full control effect
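Luminescence from ADP-Glo served as readout of PI5P4Kalpha activity in a qHTS format. Reaction: enzyme, substrate, compound, ATP at 5 microM final, 60 min at RT.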
Pol eta inh: qHTS for Inhibitors of Polymerase Eta. DNA polymerase eta (Homo sapiens), Q9Y253. recombinant Pol eta, fluorescent DNA replication assay. Potency, µM (doses to about 114 µM), for the others: at the highest dose activity change, negative = inhibition, usual class: inhibitors. actives 1.2% (n = 390,000). AID 588591, 2011; also: potency is read from the fitted curve at half-maximal effect; % is scaled to controls: 0 for no effect and ±100 for the full control effect
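Pol eta (10 nM) was preincubated with compounds for 15 min at room temperature, after which fluorescent replication substrate (50 nM final) was added to start the reaction. Fluorescence was read kinetically at 0 and 10 min.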
12-LOX inh: Primary qHTS assay for inhibitors of human arachidonate 12S-lipoxygenase (ALOX12): Round 2; Polyunsaturated fatty acid lipoxygenase ALOX12 (Homo sapiens), P18054; purified 12hLO, xylenol orange hydroperoxide absorbance; Potency, µM (top dose mostly 108 µM), without a hit: top-dose activity change, negative = inhibition, hits mostly inhibitors; actives 1.1% (n = 580,000); also: potency is read from the fitted curve at half-maximal effect; % is scaled to controls: 0 for no effect and ±100 for the full control effect
Target sequence (P18054 whole entry, looked up): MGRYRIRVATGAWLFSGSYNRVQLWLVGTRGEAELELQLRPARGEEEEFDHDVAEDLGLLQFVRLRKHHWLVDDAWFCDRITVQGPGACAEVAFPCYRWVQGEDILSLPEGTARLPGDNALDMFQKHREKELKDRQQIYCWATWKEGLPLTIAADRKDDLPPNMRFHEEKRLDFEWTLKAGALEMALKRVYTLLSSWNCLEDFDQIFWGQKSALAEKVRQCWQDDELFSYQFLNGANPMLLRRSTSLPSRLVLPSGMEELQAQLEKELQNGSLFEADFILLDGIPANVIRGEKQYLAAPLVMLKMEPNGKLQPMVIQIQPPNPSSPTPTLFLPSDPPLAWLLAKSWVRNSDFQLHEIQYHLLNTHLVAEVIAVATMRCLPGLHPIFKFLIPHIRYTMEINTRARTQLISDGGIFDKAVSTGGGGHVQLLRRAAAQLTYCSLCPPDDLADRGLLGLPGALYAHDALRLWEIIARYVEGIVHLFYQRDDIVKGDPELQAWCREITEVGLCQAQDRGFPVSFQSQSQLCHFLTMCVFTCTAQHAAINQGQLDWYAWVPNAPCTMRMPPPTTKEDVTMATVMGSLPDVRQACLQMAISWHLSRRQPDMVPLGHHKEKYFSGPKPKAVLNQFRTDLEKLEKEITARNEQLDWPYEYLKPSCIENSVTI
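Purified human 12hLO at 150 nM in 25 mM Hepes, 0.01% Triton X-100, pH 7.0, preincubated 15 min at room temperature with compound. Reaction started with 40 uM arachidonic acid, 30 min at room temperature. Hydroperoxide measured by Fe-xylenol orange, 573/405 nm absorbance ratio.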
Pol kappa inh: qHTS for Inhibitors of Polymerase Kappa | DNA polymerase kappa (Homo sapiens), Q9UBT6 | purified Pol kappa, fluorescent DNA synthesis assay, 10 min | Potency, µM (titrated, usually from 107 µM), without a hit: at the top dose activity, negative = inhibition, most hits filed as inhibitors | actives 0.53% (n = 400,000) | AID 588579, 2011; also: potency is read from the fitted curve at half-maximal effect; % is scaled to controls: 0 for no effect and ±100 for the full control effect
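Activity was followed as the change in fluorescence between reads at 0 and 10 min after starting the reaction with 50 nM substrate. Beforehand, 10 nM polymerase had been preincubated with compound for 15 min at room temperature.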
POLI inh: qHTS for Inhibitors of Polymerase Iota | DNA polymerase iota (Homo sapiens), Q9UNA4 | Pol iota fluorescent replication assay, 10 min | Potency, µM (highest dose often 115 µM), without a hit: top-dose activity, negative = inhibition, hits mostly inhibitors | AID 588590, 2011 | actives 1% (n = 390,000); also: potency is read from the fitted curve at half-maximal effect
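Pol iota at 10 nM preincubated 15 min with compounds at room temperature; reaction started with fluorescent substrate, 50 nM final. Fluorescence read kinetically at 0 and 10 min; buffer-only wells as negative control.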
Pol beta inh: qHTS Assay for Inhibitors of DNA Polymerase Beta. Pol beta primer extension/strand displacement, fluorescence kinetic. Potency, µM (top dose mostly 114 µM), inactives show at the highest dose activity change, negative = inhibition, most hits filed as inhibitors. actives 1.3% (n = 340,000). P06746. AID 485314, 2010; also: potency is read from the fitted curve at half-maximal effect; % is scaled to controls: 0 for no effect and ±100 for the full control effect
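Kinetic readout of DNA synthesis with strand displacement by Pol beta. Compound and 10 nM enzyme sit 15 min at room temperature; 50 nM substrate starts the reaction, read immediately and at 10 min.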
* hit, by the source's call; u = inconclusive; x = not tested or not shown; ! = not confirmed by another sample; [ ] = another dose, or the depositor's remark. Unless noted, calls follow the shape of the dose curve; as a rule, active = well fitted inhibition curve with a large enough effect; inconclusive = small, poorly fitted or top-dose-only effect, or another doubt; inactive = no such curve, though single readings can be large or run the other way.

SMILES | PI5P4Ka inh | Pol eta inh | 12-LOX inh | Pol kappa inh | POLI inh | Pol beta inh
O=C(Nc1cccc(Cl)c1)N1CCN(Cc2nc3cc(C(=O)N4CCCCC4)ccc3o2)CC1 | x | x | -2% | x | x | x
O=C(O)c1ccc(Cl)c(NC(=S)NC(=O)c2cccc(COc3ccccc3)c2)c1 | 8 | 45µM* | -18% | 5% | 78% | 25µM*
CN1CCN(C(=O)c2ccc3c(c2)NC(C)(CCCCc2ccccc2)CO3)CC1=O (configuration not stated) | x | x | 13%[176 µM] | x | x | x
COc1ccc(Cc2c(-c3ccc(C)cc3)nc3ccc(Cl)cn23)c(C)c1 | -3 | x | 40µM* | x | x | x
COc1c(Br)cc(Br)cc1/C=C(\C#N)c1nc2ccccc2[nH]1 | x | x | 7% | x | x | x
Cc1ccc(Cn2c(=O)c3cccnc3n(CC(=O)Nc3cccc(C(F)(F)F)c3)c2=O)cc1 | 8 | u | u | -30% | 89µM*! | -125%
Cc1ccc(/C(O)=C2\C(=O)C(=O)N(c3nc4ccccc4s3)C2c2ccc(O)cc2)cc1 (configuration not stated) | x | x | 18µM* | x | x | x
Cc1cccnc1NC(=O)CCc1nnc2ccc(NCc3ccco3)nn12 | -13 | 45µM* | 23% | -28% | u | u
N#Cc1c(-c2cccs2)nc(SCC(=O)c2cccs2)[nH]c1=O | -70* | u | 10µM* | -26% | u | 1%
CC(C(=O)Nc1ccccc1)N(C)Cc1ccc2ccccc2c1 (configuration not stated) | x | x | -28% | x | x | x
Cc1ccc(C)n1-c1cccc(C(=O)Nc2ccccc2)c1 | -9 | -9% | 58% | 11% | 14% | 2%
CCCCn1c(=S)[nH]c2c(=O)n(C)c(=O)n(C)c21 | -73* | 1% | 45µM* | x | x | x
COCCn1c(-c2ccc(OC)cc2)nc2c1c(=O)[nH]c(=O)n2CC(C)C | x | x | 4% | x | x | x
Oc1c(Cl)cc(Cl)c2cccnc12 | -19 | -6% | 20µM*! | -7%[60.1 µM] | 123% | 4%
CNC(=S)N/N=C/c1ccc(SC)cc1 | x | x | 14µM* | x | x | x
C[C@@H]1NC(=O)c2cc([N+](=O)[O-])cc(I)c2OCC[C@@H](C(N)=O)NC(=O)[C@H](CCCCN)NC1=O | -3 | -6% | x | -8% | -13% | -1%
CC(=O)n1cc(N(C(=O)CCl)c2ccc([N+](=O)[O-])cc2)c2ccccc21 | 0 | 40µM* | u | -1% | u | -11%
Cn1c(O)c(C2=c3ccccc3=NC2=O)[nH]c1=S | -15 | -16% | -10% | -5% | 4% | -2%
CS(=O)(=O)c1ccc(Cl)c(NC(=O)C2CC(=O)N(Cc3ccccc3)C2)c1 (configuration not stated) | -2 | 12% | -7% | 5% | 13% | u
CCC(NC(=O)Nc1ccc(O)cc1)(C(F)(F)F)C(F)(F)F | -2 | -16% | -22% | -23% | 18µM* | 12%
CCOC(=O)c1cnc2ccc(C)cc2c1Nc1ccc(C(C)=O)cc1 | x | x | 14% | x | x | x
CC(CCc1ccco1)NC(=O)CCc1nnc2ccc(NCc3ccc(Cl)cc3)nn12 (configuration not stated) | 2 | -2% | 5% | 79µM* | 25µM* | 40%
CNc1cnn(-c2ccccc2)c(=O)c1Cl | -28 | -5% | 3% | -2% | -2% | 15%
Cc1ccc2c(C)c(CCC(=O)Nc3ccc(C)c(F)c3)c(=O)oc2c1 | x | x | 6% | x | x | x
COC(=O)C1=C(C)N=C2SC=C(CC(=O)NCc3ccccc3)N2C1c1ccccc1C (configuration not stated) | x | x | 9% | x | x | x
SMILES | PI5P4Ka inh | Pol eta inh | 12-LOX inh | Pol kappa inh | POLI inh | Pol beta inh
COc1ccc2c(c1)CC/C(=C\c1ccc(Br)o1)C2=O | x | x | 22µM* | x | x | x
COc1ccc(CCCN)cc1 | x | x | -12% | x | x | x
CCOC(=O)COc1ccc2c(=O)c(Oc3ccccc3OCC)coc2c1 | x | x | 12% | x | x | x
Oc1c(CN2CCOCC2)ccc2ccccc12 | -9 | -14% | 45µM* | -5% | 28% | -2%
O=C(Cn1cnnn1)OCC(=O)c1ccc(Cl)s1 | -66* | 14µM* | u | u | u | 22µM*
CC(C)C(CNC(=O)c1nn(-c2ccccc2)c(=O)c2ccccc12)N1CCOCC1 (configuration not stated) | x | x | 6% | x | x | x
Nc1nc2c(s1)C(c1ccccc1Cl)CC(=O)N2 (configuration not stated) | x | x | 20µM* | x | x | x
COc1ccc(C(=O)N2CCCC(C(=O)Nc3cccc(C#N)c3)C2)c2ccccc12 (configuration not stated) | x | x | 10% | x | x | x
CC1(c2ccccc2)N(Cc2ccccc2C#N)C(=O)OC12CCN(Cc1c[nH]c3ccccc13)CC2 (configuration not stated) | x | x | 32µM* | x | x | x
Cc1sc(NC(=O)CSc2nc3ccccc3o2)nc1-c1ccccc1 | x | x | -19% | x | x | x
O=C(O)CSC1=NS(=O)(=O)c2ccccc21 | x | x | x | u | 89µM* | x
Cc1cc(C)n(CCC(=O)N2CC(Oc3ccc(-c4nc(-c5ccccc5)no4)cc3)C2)n1 | x | x | 5% | x | x | x
CCN(CC)C(=O)c1c[nH]c2ccc(S(=O)(=O)Nc3cc(C)cc(C)c3)cc2c1=O | 0 | u | 0% | -13% | -3% | 0%
COc1ccc(-c2[nH]c(-c3ccc(C)cc3)nc2SCC(=O)NCc2ccco2)cc1OC | 4 | -5% | -6% | 6% | -11% | 79µM*
O=C1Nc2ccccc2CN(Cc2ccc(Cl)cc2)C12CCNC2 (configuration not stated) | x | x | 20µM* | x | x | x
Cc1cccc(/C=C(/C#N)c2ccc(C(F)(F)F)cn2)c1 | x | x | 2% | x | x | x
Cc1ccc(S(=O)(=O)CCC(=O)Nc2sccc2C#N)cc1 | 2 | -18% | -27% | -3% | 22% | x
O=C1NN(c2ccccc2)C(=O)C1=Cc1ccccc1O | -5 | 7% | u | x | x | x
COc1cc(/C=N/NC(=O)c2ccc3nc[nH]c3c2)cc(OC)c1OC | -12 | u | x | u | 16µM* | 7.1µM*
Cc1nn(-c2ccc(F)cc2)c(C)c1[C@@H]1C=C[C@@H](NC(=O)CC(C)(C)CC(=O)O)C1 | x | x | 20µM* | x | x | x
COc1ccccc1-c1nccc(NCc2ccccc2)n1 | x | x | 22µM* | 3%[60.1 µM] | x | x

Assay outcomes deposited in PubChem by National Center for Advancing Translational Sciences (NCATS).
